# Source: PubChem BioAssay
# mHTT CaM bind = mutant huntingtin-calmodulin interaction inhibitors – biochemical, AlphaScreen, primary screen; AlphaScreen His-mHTT/GST-CaM binding, luminescence; inhibition, % at 15 µM; 190,000 compounds, 3.6% hits;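 note: 0% = both proteins with DMSO and 100% = one protein alone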
# Pf apPOL block = Pf-apPOL inhibitors, biochemical, fluorescence; Plasmodium falciparum apicoplast DNA polymerase (apPOL); Recombinant Pf-apPOL, molecular beacon fluorescence, 1.5 h; inhibition, % at 10 µM; 210,000 compounds, 0.25% hits
# The depositor's hits bear a star; . = no result given; ! = not confirmed by another sample. Most compounds without a hit are left out; they make up all but 3.6% or so of the library. Cut-off read from the data, not from the text of the source: active = inhibition above about 50%; inactive = the rest.
SMILES,mHTT CaM bind,Pf apPOL block
COc1ccc(NC(=O)c2ccc(-c3cccc(Cl)c3)o2)cc1OC,27,-5
COc1ccccc1C1CC(c2ccc(F)cc2)=NN1C(=O)CN1CCC(C)CC1 (stereo unspecified),93*,-4
O=Cc1cc(Cc2ccccc2)cc(Br)c1O,100*,-3
O=C1c2cc(N3CCOCC3)c([N+](=O)[O-])cc2C(=O)N1c1cccc2c1CCCC2,26,0
O=[N+]([O-])c1cc(CN2CCCC2)c2cccnc2c1O,100*,0
CCOc1ccc(NC2=CC(=NS(=O)(=O)c3ccc(OC)cc3)c3ccccc3C2=O)cc1,38,0
Cc1ccc(-c2ccc(CN3C(C(C)C)C(=O)N(Cc4cn(CC5CCCCC5)nn4)CCS3(=O)=O)cc2)cc1 (stereo unspecified),17,3
O=C(NCc1nc2ccccc2n1CCCCOc1ccccc1Cl)c1ccco1,75*,-2
CN(C)Cc1c(O)ccc2c1OC(=Cc1cccc(F)c1)C2=O,3,-14
Cc1cc(N)n(-c2ncnc3c2cnn3-c2cccc(C)c2C)n1,-6,-2
COc1ccc(C(=O)N2CCN=C2N2CCN(c3ccccc3F)CC2)cc1,5,-3
Cc1ccccc1-n1c(CCC(=O)O)ccc1-c1cccs1,19,-3
CCOc1cc(C2C(C#N)=C(N)Oc3n[nH]c(-c4ccccn4)c32)ccc1O (stereo unspecified),52*,-2
COc1cccc(C2C3=C(Nc4c2c(=O)n(C)c(=O)n4C)c2ccccc2C3=O)c1 (stereo unspecified),5,1
COc1cccc(C2C3=C(Nc4ncnn42)c2ccccc2OC3c2cccc(F)c2)c1 (stereo unspecified),37,-4
C[S+](C)c1c(O)n(-c2ccc(F)cc2)c(=O)[nH]c1=O,0,-1
O=C1S/C(=C\c2ccc(F)cc2)C(=O)N1CNc1ccc(Br)cc1,24,-4
O=C(O)c1cc([N+](=O)[O-])c(C(=O)O)cc1Oc1cc(Cl)c(Cl)cc1Cl,-5,-5
Cc1ccc(S(=O)(=O)N(CC(=O)N2CCOCC2)Cc2ccc(Br)cc2)cc1,28,-4
S=c1sc2c(Cl)ncnc2n1-c1ccccc1,83*,.
CCN(CCCNC(=O)C1CCCN(c2cnn(C)c(=O)c2)C1)c1ccccc1 (stereo unspecified),29,1
O=C(NCc1ccccc1F)c1cc(N2CCCC2)n2nccc2n1,-47,-1
O=C(Nc1ccc2c(N3CCOCC3)ncnc2c1)c1cccc(F)c1,6,0
NS(=O)(=O)c1ccc2[nH]c3c(c2c1)CCCC3,3,-10
CCCC1CCc2c(sc(NC(=O)c3cccnc3)c2C(N)=O)C1 (stereo unspecified),7,5
SMILES,mHTT CaM bind,Pf apPOL block
O=C(NCc1ccco1)Nc1ccc2nc(-c3ccco3)c(-c3ccco3)nc2c1,96*,-2
O=c1c2ccccc2nc(/C=C/c2cc(Br)ccc2O)n1CCCO,76*,16
CCNC(=O)c1cnn(C(C)(C)C)c1CC,2,-4
COc1cccc(CC(=O)NNC(=O)NC(=O)c2ccccc2Cl)c1,.,54*
Cn1c(N2CCC(C(=O)NCc3ccccc3)CC2)cc(=O)n(C)c1=O,27,2
CC(=O)NC(c1ccc(Cl)cc1)c1cc(Cl)c2cccnc2c1O (stereo unspecified),74*,8
COc1ccc(C2=N/C(=C/c3coc4ccccc4c3=O)C(=O)O2)c(Cl)c1,-2,3
COc1cccc(CNC(=O)c2cn3cc(C)ccc3n2)c1,-3,-3
Cc1cc(C2CCCCC2)ccc1O,3,-2
COc1ccc(NC(=O)c2ccccc2Cl)c(OC)c1,-7,3
Cc1sc(NC(=O)c2cccc([N+](=O)[O-])c2C(=O)O)nc1-c1ccccc1,-4,2
COc1ccc(-c2c3c(=O)n(C)c(=O)n(C)c3cn2-c2ccccc2OC)cc1,15,78*
O=C(NC(Nc1ccc(Cl)cc1)C(=O)c1ccccc1)c1cccs1 (stereo unspecified),81*,-3
Cc1ccc2cc(F)ccc2c1,.,-20
CCN1c2cc(C)ccc2-n2cccc2C12CCN(C(=O)Nc1cccc(C)c1)CC2,66*,5
COc1ccc(C(Nc2ccccn2)c2ccc3ccc(C)nc3c2O)cc1 (stereo unspecified),72*,-1
CCOC(=O)CNC(=O)NC1CCN(c2nc3ccccc3n(CC(C)C)c2=O)CC1,7,-1
O=C1CCc2cc(Cl)ccc21,.,-10
CC(=O)N(C1=C(N2CCCCC2)C(=O)c2ccccc2C1=O)c1ccccc1C,27,-12
COc1ccc(-c2c3c(=O)n(C)c(=O)n(C)c3cn2-c2ccccc2)cc1,5,43
Cc1ccc(-c2cc(O)cc3sc(=O)oc23)cc1C,79*,8
COc1ccc(-c2nc3ccc(Br)cc3c(=O)o2)cc1OC,4,-4
COc1cc(/C=C2/SC(=N)NC2=O)ccc1OCc1ccc([N+](=O)[O-])cc1,20,-4
COc1ccc2c(=O)c(Oc3ccc(C(=O)NCCc4cccs4)cc3)coc2c1,-2,-6
COc1cccc(-c2cc3ccc(O)c(CN4CCCCC4)c3oc2=O)c1,-16,-12
SMILES,mHTT CaM bind,Pf apPOL block
c1ccc2c(Cc3c[nH]c4ccc(-c5ccncc5)cc34)c[nH]c2c1,100*,3
Cc1ccc(C2C(C#N)=C(N)Oc3c2ccc2cccnc32)cc1 (stereo unspecified),58*,-5
CCS(=O)(=O)Nc1ccc(C2(C(=O)NCc3ccc(C)c(C)c3)CCC2)cc1,4,-1
OC[C@@H]1[C@@H](c2ccc(Cl)cc2)C(c2ccccc2)=NN1c1ccccc1,86*,-5
C=CCn1c(=O)c2c(ncn2Cc2ccc(C)cc2)n(-c2ccccc2)c1=O,5,-2
CC(=O)c1ccc(C(=O)Nc2nnc(-c3ccc(F)cc3F)o2)cc1,-4,-8
CN(C)/C=C1\C(=O)N(c2nc3ccccc3s2)N=C1c1ccccc1,-1,-9
CCN(CC)CCN(C)C1C2CC3CC(C2)CC1C3 (stereo unspecified),-2,1
COc1ccc(-c2cc3ccccn3c2)c(OC)c1,75*,-3
O=C1CCC(=O)N1c1ccc(S(=O)(=O)Oc2cc(Cl)cc(Cl)c2)cc1,.,-17
O=C(Cc1ccc(F)cc1)N1CCC(COCc2ccccc2)CC1,21,-23
Oc1ccccc1C(Nc1nccs1)c1ccc2cccnc2c1O (stereo unspecified),100*,-9
CC1=NN2C(C1)c1ccccc1OC21C(=O)Nc2ccccc21 (stereo unspecified),80*,-13
O=[N+]([O-])c1cccc(C=Nc2cc(Cl)ccc2O)c1,59*,-3
